Measurements: PubChem BioAssay (NCATS)
Inconclusive results are not listed. Calls of active or inactive are those of the source. Unless noted, the call rests on the fitted dose curve; in most records, active means well fitted curve in the direction sought with a large enough effect; inconclusive means small, poorly fitted or top-dose-only effect, or another doubt; inactive means no such curve, though single readings can be large; an effect the other way counts as inactive or inconclusive.

Tests used:
[1] = Cytotoxicity counterscreen for NFkB agonists and antagonists (AID 624476);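 further: cells exposed to compound for 48 hours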; further: potency means the concentration at half of the fitted maximal effect
[2] = qHTS Assay for Identification of Small Molecule Antagonists for NFkB Signaling Pathway. (AID 624479; calls by dose curve;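 further: pathway stimulated with TNF alpha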; further: potency means the concentration at half of the fitted maximal effect)
[3] = Cell Proliferation Assay against the TMD8 Cell Line (AID 651645); settings: TMD8 DLBCL cell line proliferation/viability; at 46.1 µM (top of the series);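 further: cells exposed to compound for 48 h before reading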
Procedure, shortened: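 500 TMD8 cells/well, RPMI + Glutamax, no phenol red, 5% FBS; cpd added immediately; 48 h, 37C, 5% CO2; CellTiter-Glo, luminescence. Controls: DMSO = 100%, bortezomib 9.2 uM final = 0%.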

[4] = Cell Proliferation Assay against the HBL1 Cell Line (AID 651646); settings: HBL1 DLBCL cells; at 46.1 µM (top of the series);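 further: cells exposed to compound for 48 h before reading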
Procedure, shortened: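 500 log-phase HBL1 cells per well in phenol red-free RPMI with 5% FBS were treated with compounds for 48 h at 37 °C, 5% CO2. Viability was read by CellTiter-Glo luminescence, normalized to DMSO (100%) and 9.2 uM bortezomib final (0%).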

[5] = Cell Proliferation Assay against the TMD8 Cell Line (Caspase readout at 8 hrs) (AID 651713); further: potency means the concentration at half of the fitted maximal effect
Procedure, shortened: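 Seed log-phase TMD8 cells, add compound by pin tool, incubate 8 h at 37C under 5% CO2, equilibrate to room temperature, add Caspase-Glo, wait 15 min, read luminescence; percent activity uses DMSO and 9.2 uM bortezomib controls.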

[6] = qHTS for small molecule inhibitors of Yes1 kinase: Counter Assay (AID 686950);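 further: no kinase present so only ADP-Glo detection of a fixed ADP amount is tested; luminescence from ADP-Glo reporting ADP in a fixed ATP and ADP mixture; 0% = DMSO wells with ATP plus ADP and -100% = ATP-only wells without ADP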
Procedure, shortened: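 Enzyme-free ADP-Glo interference check: compounds were preincubated 20 min in buffer, then an ATP/ADP mix (0.08 mM ATP, 0.02 mM ADP final) was added for 60 min at room temperature before two-step ADP-Glo luminescence detection.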

[7] = qHTS Assay for Identification of Small Molecule Agonists for NFkB Signaling Pathway. (AID 624478);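 further: compounds tested together with TNF alpha at its EC50 of 10 pM; 0% is about no effect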
Procedure, shortened: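 ME-180 cervical carcinoma, stable NFkB-RE beta-lactamase reporter; 1000 cells/well, overnight attachment; cpd + TNF alpha 10 pM final, 5 h 37 C; LiveBLAzer 2 h RT; FRET 460/530 nm, ex 405 nm.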

[8] = Cell Proliferation Assay against the TMD8 Cell Line (Caspase readout at 16 hrs) (AID 651712); further: potency means the concentration at half of the fitted maximal effect
Procedure, shortened: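 TMD8 cells (500/well) in phenol-red-free RPMI with glutamine, 5% FBS, were exposed to compounds for 16 h at 37 °C. Caspase 3/7 activation was read by Caspase-Glo luminescence; percent activity normalised to DMSO (0%) and 9.2 uM bortezomib final (100%).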

[9] = molecular target: Tyrosine-protein kinase Yes (Homo sapiens) (UniProt P07947); experiment: qHTS for small molecule inhibitors of Yes1 kinase: Primary Screen (AID 686947); further: nearly all actives have a fitted effect of over 60% in size; further: potency means the concentration at half of the fitted maximal effect
Procedure, shortened: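 Yes1 (4 nM) preincubated 20 min with compound, then 60 min room-temperature reaction with 0.1 mM ATP and 0.3 mg/mL poly(E4Y) in pH 7.5 Tris, 10 mM MgCl2. ADP measured by ADP-Glo luminescence, normalised to enzyme/no-enzyme controls.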

Sequence of Tyrosine-protein kinase Yes (Homo sapiens) (P07947 whole entry, looked up): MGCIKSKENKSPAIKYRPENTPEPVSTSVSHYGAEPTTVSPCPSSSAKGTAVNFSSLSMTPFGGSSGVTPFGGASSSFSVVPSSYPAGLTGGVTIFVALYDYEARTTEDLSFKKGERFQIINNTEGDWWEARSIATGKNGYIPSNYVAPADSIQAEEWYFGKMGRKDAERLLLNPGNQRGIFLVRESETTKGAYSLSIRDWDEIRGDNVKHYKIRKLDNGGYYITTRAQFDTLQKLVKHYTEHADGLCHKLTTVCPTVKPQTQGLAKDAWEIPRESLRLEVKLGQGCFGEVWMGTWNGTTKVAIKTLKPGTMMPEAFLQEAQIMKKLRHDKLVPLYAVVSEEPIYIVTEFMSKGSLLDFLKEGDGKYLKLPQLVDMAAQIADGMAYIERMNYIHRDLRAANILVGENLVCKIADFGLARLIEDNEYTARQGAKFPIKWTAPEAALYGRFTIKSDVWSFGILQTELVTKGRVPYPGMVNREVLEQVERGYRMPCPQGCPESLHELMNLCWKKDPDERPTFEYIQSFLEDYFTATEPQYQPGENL

SMILES	Potency [1]	Potency [2]	viability (% of control) [3]	viability, percent of control [4]	Potency [5]	outcome [6]	outcome [7]	Potency [8]	Potency [9]
CCCCCN(CCC12CC3CC(CC(C3)C1)C2)C(=O)NCCCc1ccncc1	23.5 µM (active)	21.1 µM (active)	1.96%	1.97%	23.5 µM (active)	inactive	–	–	–
CC(=O)SC[C@@H](C)C(=O)N1CCC[C@H]1C(=O)N[C@@H](Cc1ccccc1)C(=O)O	–	8.41 µM (active)	104%	97.5%	inactive	inactive	inactive	inactive	inactive
CC(C)(C)c1cc(NC(=O)Nc2ccc(-c3cn4c(n3)sc3cc(OCCN5CCOCC5)ccc34)cc2)no1	–	13.3 µM (active)	41.9%	30.7%	inactive	inactive	inactive	inactive	inactive
CC(=O)c1c(C)c2cnc(Nc3ccc(N4CCNCC4)cn3)nc2n(C2CCCC2)c1=O	–	16.8 µM (active)	0.508%	1.52%	33.2 µM (active)	inactive	inactive	18.7 µM (active)	–
CC(C)(C)OC(=O)Nc1ccc(-c2cc(C(=O)NCCCCCCC(=O)NO)no2)cc1	–	inactive	2.43%	3.39%	–	inactive	inactive	1.32 µM (active)	inactive
CC1=C(CO)C(=O)O[C@@H]([C@@H](C)[C@H]2CC[C@H]3[C@@H]4C[C@H]5O[C@]56[C@@H](O)C=CC(=O)[C@]6(C)[C@@H]4CC[C@]23C)C1	3.32 µM (active)	1.49 µM (active)	0.616%	1.69%	inactive	inactive	–	inactive	inactive
Nc1ccc(C(=O)c2cc3c(ccc4ccccc43)[nH]2)cc1	–	14.9 µM (active)	28.2%	14.4%	inactive	inactive	inactive	26.4 µM (active)	–
C=CCn1c(=O)c2cnc(Nc3ccc(N4CCN(C)CC4)cc3)nc2n1-c1cccc(C(C)(C)O)n1	1.66 µM (active)	–	11.5%	31.1%	–	inactive	inactive	–	0.0434 µM (active)
COc1cc(OC2CCN(C)CC2)ccc1Nc1ncc2c(n1)n(C1CCCC1)c(=O)n2C	inactive	–	56.7%	38.2%	10.5 µM (active)	inactive	inactive	–	–
O=C(Nc1cc(C(F)(F)F)cc(C(F)(F)F)c1)c1cc(Cl)ccc1O	0.235 µM (active)	–	1.86%	12.7%	–	inactive	inactive	0.296 µM (active)	–
Nc1nccc(Oc2ccc(NC(=O)c3c[nH]cc(-c4ccc(F)cc4)c3=O)cc2F)c1Cl	18.7 µM (active)	5.95 µM (active)	4.79%	14.4%	inactive	inactive	–	inactive	48.7 µM (active)
C=C1C(=CC=C2CCC[C@]3(C)[C@@H]([C@H](C)C=C[C@H](C)C(C)C)CC[C@@H]23)C[C@@H](O)C[C@@H]1O	–	21.1 µM (active)	–	–	–	–	inactive	–	–
C[C@@H](Oc1cc(-c2cnn(C3CCNCC3)c2)cnc1N)c1c(Cl)ccc(F)c1Cl	inactive	–	2.18%	-0.628%	26.4 µM (active)	inactive	inactive	–	–
Cc1cc(Nc2cc(NC(=O)c3c(Cl)cccc3Cl)ccn2)nc(N)n1	–	0.266 µM (active)	2.69%	31.3%	29.6 µM (active)	inactive	inactive	18.7 µM (active)	–
Cn1c(=O)n(-c2ccc(C(C)(C)C#N)cc2)c2c3cc(-c4cnc5ccccc5c4)ccc3ncc21	–	inactive	10.6%	38.2%	–	inactive	inactive	20.9 µM (active)	inactive
O=C(c1ccc(Nc2nccc(-c3cc4ccccc4s3)n2)cc1)N1CCC(N2CCCC2)CC1	–	0.266 µM (active)	0.477%	0.745%	–	inactive	inactive	inactive	0.0688 µM (active)
C[C@@]12O[C@@H](C[C@]1(O)CO)n1c3ccccc3c3c4c(c5c6ccccc6n2c5c31)CNC4=O	3.32 µM (active)	–	1.51%	3.21%	–	inactive	inactive	–	–
CC[C@H](CO)Nc1nc(NCc2ccccc2)c2ncn(C(C)C)c2n1	–	–	7.77%	55%	–	inactive	inactive	0.935 µM (active)	–
O=C(O)c1ccc2c(c1)nc(Nc1cccc(Cl)c1)c1ccncc12	–	0.298 µM (active)	0.231%	32.2%	inactive	inactive	inactive	–	0.487 µM (active)
